Only some compounds are listed: those with a hit (about 17% of all), similar ones and a draw of the others.
HepG2 viability – kills HepG2 cells in TGF-b inhibitor counter-screen; AID 588856; HepG2 CAGA-GFP viability, ATP luminescence, 18 h; Potency, µM (titrated, usually from 46.1 µM), inactives show at the top dose activity change, negative = cytotoxicity, usual class: cytotoxic; 0.76% of 410,000 active
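CellTiter-Glo luminescence gave cytotoxicity after 18 hours at 37 degrees C. The cells were HepG2 CAGA-GFP in 1% FBS DMEM, stimulated with 500 pg/mL TGF-beta after compound addition. %Activity was normalised to no-cell wells (complete cell-killing) and DMSO (no toxicity), and curves were fitted and classified.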
DT40 TDP1 CPT – growth inhibition of DT40 Tdp1-/-;hTDP1 cells with camptothecin (screen for TDP1 inhibitors). 12% of 420,000 active. Potency, µM (top dose mostly 46.2 µM), for the others: at the highest dose activity change, negative = growth inhibition, actives largely listed as inhibitors. AID 686979. chicken DT40 Tdp1-/-;hTDP1 cells + 20 nM CPT, ATP luminescence, 48 h; further: on the % scale 0 is the no-effect control and ±100 the full control effect; nearly all actives have a fitted effect of over 55% in size
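Cell growth measured by CellTiter-Glo luminescence after a minimum 48 h, 37 C compound exposure with 20 nM CPT in Tdp1-knockout DT40 cells stably expressing hTDP1, seeded 400/well; qHTS titration format.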
DT40 TDP1 no CPT – qHTS for Inhibitors of human tyrosyl-DNA phosphodiesterase 1 (TDP1): qHTS in cells in absence of CPT; DT40 Tdp1-/- hTDP1 cells, no CPT, ATP luminescence, 48 h; AID 686978, 2013; 15% of 420,000 active; Potency, µM (highest dose often 46.2 µM), for the others: at the top dose activity change, negative = growth inhibition, usual class: inhibitors; further: on the % scale 0 is the no-effect control and ±100 the full control effect; nearly all actives have a fitted effect of over 55% in size
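Seeded 400 DT40-hTDP1 cells/well (vehicle DMSO, no 20 nM CPT); pinned compounds; ≥48 hr at 37 °C; CellTiter-Glo luminescence as viability measure.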
TGFb inhibitor – blocks TGF-b signaling; HepG2 CAGA-GFP TGF-b/SMAD3 reporter, GFP fluorescence, 18 h; TGF-beta stimulated, 500 pg/mL final; Potency, µM (highest dose often 46.1 µM), inactives show top-dose activity, negative = inhibition, actives largely listed as inhibitors; 1.2% of 410,000 active; AID 588855; further: on the % scale 0 is the no-effect control and ±100 the full control effect; nearly all actives have a fitted effect of over 65% in size
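Smad-responsive CAGA-GFP expression was quantified in HEPG2 cells exposed to compounds and 500 pg/mL final TGF-beta for 18 h at 37 degrees C; unstimulated wells defined full inhibition.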
ATXN viability – reduces viability in counter-screen for ATXN expression inhibitors; S2 cells (HEK-293 line with an ATXN2-luciferase reporter) viability, CellTiter-Fluor protease fluorescence, 24 h; Potency, µM (titrated, usually from 56.7 µM), hits mostly cytotoxic; 0.49% of 400,000 active; AID 651635; further: nearly all actives have a fitted effect of over 40% in size
ATXN2 expr inh – ATXN2 expression inhibition. HEK-293 ATXN2-luciferase reporter, luminescence, 24 h. Potency, µM (titrated, usually from 57 µM), for the others: at the highest dose activity change, negative = inhibition, actives largely listed as inhibitors. 0.72% of 360,000 active; further: on the % scale 0 is the no-effect control and ±100 the full control effect; nearly all actives have a fitted effect of over 55% in size
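qHTS (up to 57 uM final) was run with 24 h compound exposure of reporter cells at 37 °C. Each well was multiplexed: SteadyGlo luminescence measured ATXN2-luciferase expression after a fluorogenic Gly-Phe-AFC viability readout (25 uM final).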
Active calls of the source: *. The call rests on the fitted dose curve; in most records, active means well fitted curve in the direction sought with a large enough effect; inconclusive means small, poorly fitted or top-dose-only effect, or another doubt; inactive means no such curve, though single readings can be large; an effect the other way counts as inactive or inconclusive. Potency means the concentration at half of the fitted maximal effect.

For CC1CN(CC(O)c2ccc(Br)cc2)CCO1 (centres undefined) the results were HepG2 viability 4%, DT40 TDP1 CPT 22%, DT40 TDP1 no CPT -6%, TGFb inhibitor -6%, ATXN viability inactive and ATXN2 expr inh -4%.
Screening CN1CCN(c2nc3cc(C(F)(F)F)ccc3n3cccc23)CC1 returned HepG2 viability -6%, DT40 TDP1 CPT inconclusive, DT40 TDP1 no CPT 21µM*, TGFb inhibitor 52%, ATXN viability inconclusive and ATXN2 expr inh -28%.
`CCCCCCCCCCC[N+](C)(C)CC/C=C1/c2ccccc2Sc2ccc(Cl)cc21` gave HepG2 viability 20µM*, DT40 TDP1 CPT 5.8µM*, DT40 TDP1 no CPT 2.6µM*, TGFb inhibitor inconclusive and ATXN viability 11µM*.
For O=C(Nc1cccc2[nH]c([C@H]3C[C@H](O)[C@@H](CO)O3)nc12)NC(c1ccccc1)c1ccccc1 the results were HepG2 viability -15%, DT40 TDP1 CPT 1%, DT40 TDP1 no CPT -10%, TGFb inhibitor -3%, ATXN viability inactive and ATXN2 expr inh 13%.
`Fc1ccc(-n2ncc3c(N4CCCCCC4)ncnc32)cc1` gave HepG2 viability -13%, DT40 TDP1 CPT 12µM*, DT40 TDP1 no CPT inconclusive, TGFb inhibitor 1%, ATXN viability inactive and ATXN2 expr inh 113%.
CCOCc1c(C(=O)NCC(c2ccco2)N2CCCC2)oc2ccccc12 (centres undefined) was read as HepG2 viability -7%, DT40 TDP1 CPT 23µM*, DT40 TDP1 no CPT inconclusive, TGFb inhibitor -4%, ATXN viability inactive and ATXN2 expr inh -7%.
CN1CCN(C(=O)c2ccc(-c3cnc4cccnn34)cc2)CC1 was read as HepG2 viability -19%, DT40 TDP1 CPT -30%, DT40 TDP1 no CPT -12%, TGFb inhibitor 3%, ATXN viability inactive and ATXN2 expr inh 8%.
`CCOC(=O)Cn1nnnc1CN(Cc1ccccc1)Cc1cc2cc(CC)ccc2[nH]c1=O` gave HepG2 viability -59%, DT40 TDP1 CPT 21µM*, DT40 TDP1 no CPT inconclusive, TGFb inhibitor inconclusive, ATXN viability inactive and ATXN2 expr inh -13%.
Screening Nc1nc(N)nc(-c2cc(O)ccc2O)n1 returned HepG2 viability 5%, DT40 TDP1 CPT 8.2µM*, DT40 TDP1 no CPT 5.8µM*, TGFb inhibitor inconclusive, ATXN viability inactive and ATXN2 expr inh 9%.
`COc1ccc(C(=O)c2cn[nH]c2-c2cc(C)ccc2O)cc1` gave HepG2 viability -3%, DT40 TDP1 CPT -28%, DT40 TDP1 no CPT -9%, TGFb inhibitor -15%, ATXN viability inactive and ATXN2 expr inh -4%.
`Cc1cccc(N2CCN(c3ncnc4onc(C)c34)CC2)c1C` gave HepG2 viability -12%, DT40 TDP1 CPT inconclusive, DT40 TDP1 no CPT inconclusive, TGFb inhibitor 25%, ATXN viability inactive and ATXN2 expr inh -4%.
Screening COc1ccc(CNC(=O)Cn2ccc3cc(S(=O)(=O)N4CCCC4)ccc32)c(OC)c1 returned HepG2 viability 2%, DT40 TDP1 CPT -29%, DT40 TDP1 no CPT inconclusive, TGFb inhibitor -16%, ATXN viability inactive and ATXN2 expr inh -4%.
`CN(C)c1ccc(C(=O)C(=O)c2ccccc2)cc1` gave HepG2 viability 9%, DT40 TDP1 CPT -4%, DT40 TDP1 no CPT 12%, TGFb inhibitor 11%, ATXN viability inactive and ATXN2 expr inh 51%.
For O=C(NCCCN1CCCCC1)c1ccc(CS(=O)c2ccc(F)cc2)o1 (centres undefined) the results were HepG2 viability 9%, DT40 TDP1 CPT -19%, DT40 TDP1 no CPT 27%, TGFb inhibitor 1%, ATXN viability inactive and ATXN2 expr inh 2%.

Compound activity: PubChem, National Center for Advancing Translational Sciences (NCATS)
